According to PubChem BioAssay (NCI):
About 79,000 compounds went through this panel and 15% of them were active in at least one assay; those are over-represented in the sample as a whole. The source made the active and inactive calls. Rule as the data show it: active = growth inhibition above about 70%; inactive = the rest.

Legend:
[1] = NCI Yeast Anticancer Drug Screen. Data for the wt1 strain (AID 149);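 also: 0% = growth of vehicle-treated wt1 cultures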; details: S. cerevisiae wt1 strain (SPY 50644) growth inhibition, stronger effect = higher value
In short: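 wt1 yeast, compound-treated; % growth inhibition vs vehicle control.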

[2] = NCI Yeast Anticancer Drug Screen. Data for the rad50EPP+ strain (AID 151);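 also: 0% = growth of vehicle-treated control cultures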; details: S. cerevisiae rad50 mutant strain, stronger effect = higher value
In short: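 One strain with a rad50 alteration (rad50EPP+) was compound-treated, its growth then compared to that of vehicle controls.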

[3] = NCI Yeast Anticancer Drug Screen. Data for the mgt1 strain (AID 153); details: S. cerevisiae mgt1 mutant growth inhibition, stronger effect = higher value
In short: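 After exposure of the mgt1 yeast mutant to compound, growth was measured and reported as inhibition compared with vehicle controls.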

[4] = NCI Yeast Anticancer Drug Screen. Data for the rad50 strain (AID 155);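 also: 0% = growth of vehicle-only cultures of the same strain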; details: S. cerevisiae rad50 strain growth inhibition, stronger effect = higher value
In short: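 Genetically altered yeast (DNA repair pathway); compound treatment; growth inhibition vs vehicle ctrl.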

[5] = NCI Yeast Anticancer Drug Screen. Data for the rad14 strain (AID 159);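 also: 0% = growth of vehicle-treated control cultures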; details: S. cerevisiae rad14 strain growth inhibition, stronger effect = higher value
In short: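 Test compounds were applied to a repair-deficient yeast strain. Its growth was then compared with that of cultures given vehicle alone, and inhibition was expressed relative to those controls.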

[6] = NCI Yeast Anticancer Drug Screen. Data for the sgs1 mgt1 strain (AID 161);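 also: 0% = growth of cultures given vehicle only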; details: S. cerevisiae sgs1 mgt1 strain, stronger effect = higher value
In short: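 Inhibition of yeast growth, normalised to vehicle-treated controls, is reported for a strain bearing genetic alterations in DNA damage repair.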

[7] = NCI Yeast Anticancer Drug Screen. Data for the CLN2oe strain (AID 163);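 also: 0% = growth of vehicle-only control cultures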; details: S. cerevisiae CLN2oe strain, stronger effect = higher value
In short: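 Here, growth inhibition in a cell-cycle-altered yeast strain after compound exposure was quantified against vehicle control growth.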

[8] = NCI Yeast Anticancer Drug Screen. Data for the cln2 rad14 strain (AID 165);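 also: 0% = growth equal to vehicle treated cultures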; details: S. cerevisiae cln2 rad14 strain, stronger effect = higher value
In short: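 Growth of compound-exposed yeast (cln2 rad14 genotype) measured and expressed as inhibition relative to vehicle.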

[9] = NCI Yeast Anticancer Drug Screen. Data for the bub3 strain (AID 167); details: S. cerevisiae bub3 mutant strain, stronger effect = higher value
In short: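 Yeast carrying a defined mutation is treated with each compound, and growth is compared with that of vehicle-exposed cells to give inhibition.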

[10] = NCI Yeast Anticancer Drug Screen. Data for the mlh1 strain (AID 171);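 also: 0% = growth of vehicle-treated control cultures of the same strain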; details: S. cerevisiae mlh1 strain growth inhibition, stronger effect = higher value
In short: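 Here the genetically defined yeast mutant is grown with each compound, and the extent to which its growth falls below that of vehicle-exposed cells is reported.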

[11] = NCI Yeast Anticancer Drug Screen. Data for the sgs1 strain (AID 173);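 also: 0% = growth of vehicle-only control cultures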; details: S. cerevisiae sgs1 mutant, stronger effect = higher value
In short: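 Relative growth inhibition, referenced to vehicle, was determined in a yeast strain with a defined alteration affecting DNA damage repair or cell cycle control after compound exposure.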

[12] = NCI Yeast Anticancer Drug Screen. Data for the mlh1 rad18 strain (AID 175); details: S. cerevisiae mlh1 rad18 strain growth inhibition, stronger effect = higher value
In short: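 In this whole-cell yeast screen, a strain with altered DNA damage repair is challenged with compound, and its growth is measured against matched vehicle-treated controls.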

[13] = NCI Yeast Anticancer Drug Screen. Data for the rad18 strain (AID 177); details: S. cerevisiae rad18 mutant growth inhibition, stronger effect = higher value
In short: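 Screen uses a yeast strain with a defined lesion in DNA damage repair; compound effect is read as loss of growth compared to untreated vehicle cultures.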

[14] = NCI Yeast Anticancer Drug Screen. Data for the mec2-1 strain (AID 157); details: S. cerevisiae mec2-1 strain, stronger effect = higher value
In short: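 Test agents were screened against the mec2-1 yeast strain, with defined DNA repair or cell cycle alteration. Growth was scored as inhibition against vehicle-only controls.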

[15] = NCI Yeast Anticancer Drug Screen. Data for the wt2 strain (AID 169);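 also: 0% = growth of vehicle-treated yeast cultures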; details: S. cerevisiae wt2 strain growth inhibition, stronger effect = higher value
In short: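 Genetically defined yeast strains from a DNA-repair/cell-cycle panel were used. Compound-exposed yeast growth was measured, and the inhibition was calculated relative to vehicle treatment.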

[16] = at 5.0 µM (retest, dose inferred, filed as 0.5)
[17] = at 50.0 µM (retest, dose inferred, filed as 5.0)

Measured: growth inhibition

CCOc1ccc2ccc3cccnc3c2n1
inactive: [1]; at 1.2 µM -5% | [1]; at 3.7 µM -2% | [1]; at 11.0 µM 2% | [1]; at 33.0 µM 18% | [1]; at 100.0 µM 48% | [2]; at 1.2 µM -8% | [2]; at 3.7 µM 11% | [2]; at 11.0 µM 23% | [2]; at 33.0 µM 61% | [3]; at 1.2 µM -4% | [3]; at 3.7 µM 8% | [3]; at 11.0 µM -10% | [3]; at 33.0 µM 34% | [3]; at 100.0 µM 68% | [4]; at 1.2 µM -5% | [4]; at 3.7 µM 12% | [4]; [16] -1% | [4]; at 11.0 µM 26% | [4]; at 33.0 µM 59% | [4]; [17] 40% | [4]; at 50.0 µM 69% | [5]; at 1.2 µM -4% | [5]; at 3.7 µM 4% | [5]; at 11.0 µM -1% | [5]; at 33.0 µM 7% | [5]; at 100.0 µM 68% | [6]; [16] -8% | [6]; [17] 66% | [7]; at 1.2 µM -18% | [7]; at 3.7 µM -7% | [7]; at 11.0 µM -14% | [7]; at 33.0 µM 4% | [7]; at 100.0 µM 22% | [8]; [16] -33% | [8]; [17] -17% | [8]; at 50.0 µM -3.9% | [9]; at 1.2 µM -4% | [9]; at 3.7 µM -3% | [9]; [16] -9% | [9]; at 11.0 µM 1% | [9]; at 33.0 µM 36% | [9]; [17] 52% | [9]; at 50.0 µM 59% | [10]; at 1.2 µM -3% | [10]; at 3.7 µM -1% | [10]; at 11.0 µM 17% | [10]; at 33.0 µM 54% | [10]; at 100.0 µM 63% | [11]; at 1.2 µM -3% | [11]; at 3.7 µM 1% | [11]; at 11.0 µM 9% | [11]; at 33.0 µM 40% | [11]; at 100.0 µM 63% | [12]; [16] 2% | [12]; [17] 40% | [12]; at 50.0 µM 35% | [13]; at 1.2 µM -3% | [13]; at 3.7 µM 8% | [13]; at 11.0 µM 23% | [13]; at 33.0 µM 60%
active: [2]; at 100.0 µM 88% | [4]; at 100.0 µM 74% | [6]; at 50.0 µM 70.6% | [9]; at 100.0 µM 70% | [13]; at 100.0 µM 72%

O=C(O)[C@H]1[C@@H](C2CCCCC2)O[C@@H](C2CCCCC2)O[C@H]1C(F)(F)F
active: [4]; at 50.0 µM 88.1% | [14]; at 50.0 µM 91.8% | [6]; at 50.0 µM 85.5% | [9]; at 50.0 µM 87.8% | [12]; at 50.0 µM 83.8%
inactive: [1]; at 1.2 µM -3% | [1]; at 3.7 µM 0% | [1]; at 11.0 µM 0% | [1]; at 33.0 µM 0% | [1]; at 100.0 µM 1% | [2]; at 1.2 µM -4% | [2]; at 3.7 µM -1% | [2]; at 11.0 µM 2% | [2]; at 33.0 µM -2% | [2]; at 100.0 µM -3% | [3]; at 1.2 µM 0% | [3]; at 3.7 µM -4% | [3]; at 11.0 µM 10% | [3]; at 33.0 µM -17% | [3]; at 100.0 µM 0% | [4]; at 1.2 µM -4% | [4]; at 3.7 µM -5% | [4]; [16] -46% | [4]; at 11.0 µM -19% | [4]; at 33.0 µM -4% | [4]; [17] 61% | [4]; at 100.0 µM -2% | [14]; at 1.2 µM 2% | [14]; at 3.7 µM -2% | [14]; [16] -19% | [14]; at 11.0 µM 1% | [14]; at 33.0 µM -4% | [14]; [17] 16% | [14]; at 100.0 µM 5% | [5]; at 1.2 µM -1% | [5]; at 3.7 µM -1% | [5]; at 11.0 µM 0% | [5]; at 33.0 µM 0% | [5]; at 100.0 µM -1% | [6]; [16] -25% | [6]; [17] 12% | [7]; at 1.2 µM -1% | [7]; at 3.7 µM -1% | [7]; at 11.0 µM -13% | [7]; at 33.0 µM -8% | [7]; at 100.0 µM 4% | [9]; at 1.2 µM -4% | [9]; at 3.7 µM 2% | [9]; [16] -20% | [9]; at 11.0 µM 3% | [9]; at 33.0 µM -2% | [9]; [17] 5% | [9]; at 100.0 µM -1% | [10]; at 1.2 µM -3% | [10]; at 3.7 µM -1% | [10]; at 11.0 µM -4% | [10]; at 33.0 µM -5% | [10]; at 100.0 µM 3% | [11]; at 1.2 µM -2% | [11]; at 3.7 µM 0% | [11]; at 11.0 µM 1% | [11]; at 33.0 µM 1% | [11]; at 100.0 µM 1% | [12]; [16] -3% | [12]; [17] 18% | [13]; at 1.2 µM -6% | [13]; at 3.7 µM -4% | [13]; at 11.0 µM -8% | [13]; at 33.0 µM -6% | [13]; at 100.0 µM -2%

Cc1c(N=Nc2ccc(Cl)cc2)c(C)n(C2OC(CO)C(O)C(O)C2O)c(=S)c1C#N (stereo not given)
active: [2]; at 100.0 µM 81% | [3]; at 100.0 µM 91% | [5]; at 100.0 µM 71% | [6]; at 50.0 µM 87% | [9]; at 50.0 µM 75.5% | [15]; at 100.0 µM 90% | [10]; at 100.0 µM 90% | [11]; at 100.0 µM 82% | [12]; at 50.0 µM 83.9% | [13]; at 100.0 µM 83%
inactive: [1]; at 1.2 µM 1% | [1]; at 3.7 µM 2% | [1]; at 11.0 µM 3% | [1]; at 33.0 µM 9% | [1]; at 100.0 µM 24% | [2]; at 1.2 µM 5% | [2]; at 3.7 µM 19% | [2]; at 11.0 µM 40% | [2]; at 33.0 µM 66% | [3]; at 1.2 µM -1% | [3]; at 3.7 µM 1% | [3]; at 11.0 µM 12% | [3]; at 33.0 µM 66% | [4]; at 1.2 µM -3% | [4]; at 3.7 µM -9% | [4]; [16] -11% | [4]; at 11.0 µM -2% | [4]; at 33.0 µM 35% | [4]; [17] 52% | [4]; at 50.0 µM 60.4% | [4]; at 100.0 µM 66% | [14]; at 1.2 µM 2% | [14]; at 3.7 µM 3% | [14]; [16] -5% | [14]; at 11.0 µM 6% | [14]; at 33.0 µM 21% | [14]; [17] 40% | [14]; at 50.0 µM 60.2% | [14]; at 100.0 µM 28% | [5]; at 1.2 µM -2% | [5]; at 3.7 µM -3% | [5]; at 11.0 µM 6% | [5]; at 33.0 µM 28% | [6]; [16] 1% | [6]; [17] 65% | [7]; at 1.2 µM -2% | [7]; at 3.7 µM -2% | [7]; at 11.0 µM 1% | [7]; at 33.0 µM 15% | [7]; at 100.0 µM 54% | [9]; at 1.2 µM 0% | [9]; at 3.7 µM 2% | [9]; [16] 1% | [9]; at 11.0 µM 9% | [9]; at 33.0 µM 23% | [9]; [17] -3% | [9]; at 100.0 µM 45% | [15]; at 1.2 µM -2% | [15]; at 3.7 µM -3% | [15]; at 11.0 µM 1% | [15]; at 33.0 µM 37% | [10]; at 1.2 µM 2% | [10]; at 3.7 µM 1% | [10]; at 11.0 µM 8% | [10]; at 33.0 µM 45% | [11]; at 1.2 µM 1% | [11]; at 3.7 µM 5% | [11]; at 11.0 µM 12% | [11]; at 33.0 µM 55% | [12]; [16] -19% | [12]; [17] 53% | [13]; at 1.2 µM -1% | [13]; at 3.7 µM 8% | [13]; at 11.0 µM 18% | [13]; at 33.0 µM 59%
